According to PubChem BioAssay AID588651 (The Scripps Research Institute Molecular Screening Center, 2011):
The source made the active and inactive calls. Cut-off read from the data, not from the text of the source: active = inhibition above about 65%; inactive = the rest.

tested on: Fam108b; experiment: Fam108b inhibitors and proteome off-target selectivity – biochemical, gel-based ABPP, recombinant soluble Fam108b, HTS hits, complex proteome, late-stage follow-up (AID 588651); conditions: FP-rhodamine labeling in proteome, at 20 µM, stronger effect = higher value;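 note: Fam108b spiked into mouse brain membrane proteome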

inhibition, inactive:
CCN(CC)c1ccc(C2Nc3cccc4cccc(c34)N2)c(O)c1 10%
Cn1c(O)c(C=NNC(=O)c2cc3ccccc3cc2O)c2ccccc21 35%
O=[N+]([O-])c1ccc(NN=Cc2ccccc2O)cc1 0%
CCc1ccc(S(=O)(=O)/N=C2\C=C(Nc3cccc(C(=O)O)c3)C(=O)c3ccccc32)cc1 0%
COc1cccc(-n2c(SCc3cc(=O)oc4cc(O)c(O)cc34)nc3ccccc3c2=O)c1 10%
COc1cc(-c2nc(-c3ccc4c(c3)-c3ccccc3S4(=O)=O)c(-c3ccccc3)[nH]2)cc(OC)c1O 40%
Cc1cc(C(C#N)c2ccc(Cl)cc2)c(Cl)cc1NC(=O)c1cc(I)cc(I)c1O (stereo not given) 50%
O=C(NC1CCCCC1)c1sc(=S)n2c1[nH]c(=O)c1ccccc12 0%
Cc1ccccc1NC1=C/C(=N\S(=O)(=O)c2cccs2)c2ccccc2C1=O 0%
CN(C)S(=O)(=O)c1cccc(NC(=O)COC(=O)c2cc(-c3cccc(Br)c3)nc3ccccc23)c1 0%
O=C1C(SCCO)=C(SCCO)C(=O)c2ccccc21 50%
O=C1c2ccccc2-c2onc3ccc(NCCCn4ccnc4)c1c23 0%

inhibition, active:
Cc1nc2scc(-c3ccc(Cl)cc3)c2c(=O)o1 95%
COc1ccc(-c2csc3nc(-c4ccccc4OC)oc(=O)c23)cc1 80%
O=C(Nc1cccc(C(F)(F)F)c1)Nc1ccc(N2CCCC2)c(S(=O)(=O)Nc2ccccc2Cl)c1 98%
